# Screening data as filed in PubChem BioAssay.
# KDM5B inhibitor – Primary screen for KDM5B Histone Demethylases FDH-coupled qHTS; Lysine-specific demethylase 5B (Homo sapiens), Q9UGL1; KDM5B demethylase, FDH-coupled NADH fluorescence (FDH is formaldehyde dehydrogenase); Potency, µM (series often up to 57.7 µM), usual class: inhibitors; actives 2.6% (n = 220,000); AID 1347165, 2019; active means well fitted inhibition curve with a large enough effect; further: nearly all actives have a fitted effect of over 70% in size
# Target sequence (Q9UGL1 whole entry, looked up): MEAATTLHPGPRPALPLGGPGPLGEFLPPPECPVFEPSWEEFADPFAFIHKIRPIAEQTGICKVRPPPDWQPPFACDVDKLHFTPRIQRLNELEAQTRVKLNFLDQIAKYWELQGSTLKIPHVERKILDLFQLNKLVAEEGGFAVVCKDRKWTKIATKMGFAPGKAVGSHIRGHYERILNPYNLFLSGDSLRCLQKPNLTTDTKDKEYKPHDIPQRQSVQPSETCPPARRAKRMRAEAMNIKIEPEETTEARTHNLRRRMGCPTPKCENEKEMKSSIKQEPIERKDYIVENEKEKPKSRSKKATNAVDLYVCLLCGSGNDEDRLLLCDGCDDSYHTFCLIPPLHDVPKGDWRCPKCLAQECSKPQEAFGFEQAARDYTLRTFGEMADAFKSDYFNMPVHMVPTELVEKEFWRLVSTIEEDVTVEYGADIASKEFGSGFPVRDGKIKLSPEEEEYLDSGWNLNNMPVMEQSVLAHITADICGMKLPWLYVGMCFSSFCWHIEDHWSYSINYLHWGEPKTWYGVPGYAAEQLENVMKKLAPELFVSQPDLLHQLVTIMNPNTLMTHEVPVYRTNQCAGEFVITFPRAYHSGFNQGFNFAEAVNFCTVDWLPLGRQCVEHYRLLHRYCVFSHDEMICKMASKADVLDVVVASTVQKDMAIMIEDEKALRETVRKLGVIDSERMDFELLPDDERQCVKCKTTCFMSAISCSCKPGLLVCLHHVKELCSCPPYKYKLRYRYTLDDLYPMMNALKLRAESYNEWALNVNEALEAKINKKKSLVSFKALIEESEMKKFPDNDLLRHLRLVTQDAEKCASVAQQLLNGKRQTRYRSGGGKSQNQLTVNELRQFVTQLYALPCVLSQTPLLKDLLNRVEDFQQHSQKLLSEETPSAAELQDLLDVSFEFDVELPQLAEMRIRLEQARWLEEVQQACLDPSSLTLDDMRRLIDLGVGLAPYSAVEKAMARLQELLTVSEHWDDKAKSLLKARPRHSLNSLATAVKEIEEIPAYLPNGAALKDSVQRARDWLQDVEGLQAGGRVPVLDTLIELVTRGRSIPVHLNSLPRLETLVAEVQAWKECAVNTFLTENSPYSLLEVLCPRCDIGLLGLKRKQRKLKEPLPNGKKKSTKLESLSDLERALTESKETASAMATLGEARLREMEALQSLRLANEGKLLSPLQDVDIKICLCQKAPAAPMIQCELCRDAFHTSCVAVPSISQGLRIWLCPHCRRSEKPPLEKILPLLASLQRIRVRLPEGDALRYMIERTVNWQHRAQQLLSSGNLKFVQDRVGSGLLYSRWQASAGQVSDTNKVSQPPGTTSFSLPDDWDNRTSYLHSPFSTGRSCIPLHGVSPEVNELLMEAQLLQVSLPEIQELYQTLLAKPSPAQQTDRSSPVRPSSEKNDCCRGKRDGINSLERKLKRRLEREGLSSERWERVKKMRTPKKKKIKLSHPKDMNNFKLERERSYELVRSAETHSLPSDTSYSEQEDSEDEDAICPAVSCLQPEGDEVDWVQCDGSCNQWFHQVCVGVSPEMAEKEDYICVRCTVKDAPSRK
#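 Inhibition is measured as reduced NADH fluorescence generation from FDH coupling to formaldehyde release. Truncated KDM5BΔAP at 200 nM final acts on H3K4me3 peptide (12.5 µM in substrate mix) in pH 7.5 HEPES buffer with Tween-20, 30 min, room temperature.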
# Numbers stand for hits; – = inactive. The full list was thinned out, with hits kept by preference.
SMILES,KDM5B inhibitor
Cc1ccc(C)c(NC(=O)c2cn(Cc3ccccc3)nn2)c1,–
FC(F)(F)c1cccc(-n2nnnc2C2(N3CCCCC3)CCCCC2)c1,–
Cc1ccc2c(n1)N(C)[C@H](CO)CCN(CC(C)C)C2,16µM
O=C(C1CCCCC1)N1C[C@@H]2C[C@H](C1)c1c(-c3ccc(Cl)cc3)ccc(=O)n1C2,–
COc1ccccc1CC(=O)N1CC2(CCN(C)CC2)c2cc(OC)c(OCc3ccccc3)cc21,–
CC(C)(C)C(=O)NC(Sc1nccc(SC(NC(=O)C(C)(C)C)C(Cl)(Cl)Cl)n1)=C(Cl)Cl (configuration not stated),–
CCOc1ccc(CNCCc2c[nH]c3ccccc23)cc1OC,–
COc1cc2c(cc1OCc1ccccc1)N([S+](=O)([O-])c1cccc3cccnc13)CC21CCN(C)CC1,–
O=C(Cc1c[nH]c2ncc(-c3cccnc3)cc12)N1CCN(Cc2ccccc2)CC1,–
CC(=O)OC1CCC2(C)C3CCC4(C)C(=O)CCC4C3CC[C@H]2C1 (some centres not stated),–
CCC(CC)c1cc([C@H]2CN3CC[C@H]2C[C@@H]3CNC(=O)Nc2ccc(OC)cc2)nc(-c2ccncc2)n1,–
Cc1nc(-c2cccs2)cc([C@H]2CN3CC[C@H]2C[C@@H]3CNC(=O)Nc2cccc(C(F)(F)F)c2)n1,–
O=C(c1ccccc1)N1C[C@@H]2C[C@H](C1)c1ccc(C3CCCCC3)c(=O)n1C2,40µM
Cn1nc(-c2ccccc2)cc1[C@H]1CN2CC[C@H]1C[C@@H]2CNC(=O)N1CCOCC1,–
O=C1CS(=O)C2(CCNCC2)N1c1ccccc1 (configuration not stated),–
COCCNC(=O)NC(=O)CCl,–
Cc1ccccc1S(=O)(=O)N1[C@H]2CC[C@@H]1c1cnc(-c3ccccc3)nc1C2,–
O=C(C1CC1)N1C[C@H]2CN(Cc3cccnc3)C[C@@]2(C(=O)O)C1,–
Cc1nc(-c2cccs2)cc([C@H]2CN3CC[C@H]2C[C@@H]3CNC(=O)c2ccccc2)n1,–
CC[C@H]1CN2CC[C@H]1C[C@@H]2CNS(=O)(=O)c1ccc(OC)cc1,–
Cc1nc(-c2ccco2)cc([C@H]2CN3CC[C@H]2C[C@@H]3CNCC2CCCCC2)n1,–
CSc1cccc(NC(=O)NC[C@H]2C[C@@H]3CCN2C[C@@H]3CN(C)c2ccccc2)c1,–
COc1ccc2c(c1)C1(CCN(C(=O)C(C)(C)C)C1)C(=O)N2C (configuration not stated),–
Cc1ccc2c(n1)N(C)[C@H](CO)CCN(C1COC1)C2,31.6µM
CSCC(=O)Nc1ccc2n(c1=O)C[C@H]1C[C@@H]2CN(C(=O)CSCC(=O)O)C1,–
SMILES,KDM5B inhibitor
O=C(Nc1ccc2n(c1=O)C[C@H]1C[C@@H]2CN(C(=O)c2ccccc2)C1)NC1CCCCC1,35µM
O=C1Nc2ccccc2CC12CCCN(Cc1cccnc1)C2 (configuration not stated),–
CCCCNC(=O)NC(=O)CCl,–
CCn1nccc1C(=O)N1[C@H]2CC[C@@H]1c1cnc(-c3ccc(F)cc3)nc1C2,–
O=C(c1cccs1)N1C[C@@H]2C[C@H](C1)c1ccc(C3CCCCC3)c(=O)n1C2,–
O=C(c1cnccn1)N1C[C@@H]2C[C@H](C1)c1c(-c3ccccc3)ccc(=O)n1C2,–
CCCS(=O)(=O)Nc1ccc(=O)n2c1[C@@H]1C[C@@H](CN(C(=O)COc3ccccc3)C1)C2,31.6µM
O=C(NC1CCCCC1)N1C[C@@H]2C[C@H](C1)c1c(/C=C/c3ccc(Cl)cc3)ccc(=O)n1C2,–
Cc1ccccc1-c1ccc2n(c1=O)C[C@H]1C[C@@H]2CN(C(=O)c2ccc(F)cc2)C1,35µM
O=C(CSC1c2ccccc2Oc2ccccc21)Nc1ccc(C(=O)O)cc1,–
CC(C)(C)CC(=O)N1C[C@@H]2C[C@H](C1)c1ccc(NC(=O)Nc3cccc(F)c3)c(=O)n1C2,28µM
COc1cccc(CC(=O)N2CCN(CCC(=O)NC(N)=O)CC2)c1,–
CC(C)NC(=O)N1C[C@@H]2C[C@H](C1)c1ccc(-c3cccc(C(F)(F)F)c3)c(=O)n1C2,–
N#CCC1CN2CCC1C(c1ccccc1)C2 (configuration not stated),–
O=C(NCc1ccco1)N1C[C@@H](c2ccc(F)cc2)[C@@H]2[C@H]1C1CCN2CC1,–
O=C1NC2(CCN(Cc3ccccn3)C2)OCc2ccccc21 (configuration not stated),40µM
COc1ccccc1CNC(=O)[C@H]1CN2CCC1C[C@@H]2Cn1cc(-c2cccc(N)c2)nn1 (some centres not stated),–
COc1ncccc1-c1cnc2[nH]cc(CC(=O)N3CCN(C)CC3)c2c1,35.5µM
CN1c2cccnc2CN(C2COC2)CC[C@H]1CO,–
CN1CCN2C(=O)N(Cc3cccnc3)C[C@H]2C1,–
